# Source: PubChem BioAssay (several laboratories)
# sEH inhibitor = soluble epoxide hydrolase inhibitors, primary screen, biochemical, human sEH | recombinant human sEH enzymatic activity assay | inhibition, % at 2 µM | 91,000 tested, 0.34% active | AID 707, 2007; in the data active = inhibition above about 80%
# CYP2C9 act = human CYP2C9 activators, primary screen, biochemical, luminescence. Cytochrome P450 2C9 (Homo sapiens), P11712. recombinant CYP2C9, luciferin-H conversion; stronger effect = higher value; factor 1 = untreated enzyme, 0 = blocked. activation factor at 5 µM. 96,000 tested, 1.4% active. AID 1024, 2008;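 active = activation factor of 2 or more for CYP2C9 at a 5 µM dose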;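 note: 0 = sulfaphenazole-blocked wells and 1 = vehicle-only wells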
# Target sequence (P11712 whole entry, looked up): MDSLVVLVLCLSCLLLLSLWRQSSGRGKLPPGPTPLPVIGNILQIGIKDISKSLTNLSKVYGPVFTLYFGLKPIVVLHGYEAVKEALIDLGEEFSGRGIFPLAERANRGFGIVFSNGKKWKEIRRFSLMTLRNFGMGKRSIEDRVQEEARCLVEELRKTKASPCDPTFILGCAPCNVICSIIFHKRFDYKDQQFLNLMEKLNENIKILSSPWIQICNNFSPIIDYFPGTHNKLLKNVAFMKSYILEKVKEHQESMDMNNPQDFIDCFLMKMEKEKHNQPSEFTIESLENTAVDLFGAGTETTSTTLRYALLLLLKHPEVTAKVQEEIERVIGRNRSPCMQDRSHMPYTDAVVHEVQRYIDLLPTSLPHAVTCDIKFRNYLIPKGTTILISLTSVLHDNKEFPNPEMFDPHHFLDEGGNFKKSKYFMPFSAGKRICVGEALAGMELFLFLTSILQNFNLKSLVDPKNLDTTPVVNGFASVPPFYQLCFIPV
# CYP2C9 inh = blockers of cytochrome P450 2C9 activity – biochemical, luminescence, ADME assay, primary screen | 96,000 tested, 20% active | CYP2C9 Supersomes, luciferin-H conversion | P11712 | inhibition, % at 5 µM;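 active = blocking of liver enzyme CYP2C9 beyond about 50% at 5 µM, limit read from the data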
# CYP2C19 activ = human CYP2C19 activators, primary screen, biochemical, luminescence. 96,000 tested, under 10 active. recombinant CYP2C19, luciferin-H EGE luminescence; stronger effect = higher value; 0 = fully inhibited enzyme, 1 = untreated enzyme. Cytochrome P450 2C19 (Homo sapiens), P33261. activation factor at 5 µM. AID 1025, 2008;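 active = activation factor of at least 2 at 5 µM in the primary screen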;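 note: 0 = wells with 2.5 mM tranylcypromine and 1 = vehicle-only wells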
# CYP2C19 inh = blockers of cytochrome P450 2C19 activity – biochemical, luminescence, ADME assay, primary screen; CYP2C19 Supersomes, luciferin-H EGE luminescence, 30 min; inhibition, % at 5 µM; 96,000 tested, 21% active;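 active = CYP2C19 inhibition above a set limit at 5 µM in the primary screen, cut at about 50% in these data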;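 note: plate controls were negative control wells for no effect and 2.5 mM tranylcypromine positive control for full effect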
# sEH act = soluble epoxide hydrolase activators, primary screen, biochemical, human sEH | purified human sEH enzymatic activity, activator screen | 91,000 tested, 0.04% active | AID 717, 2007 | Bifunctional epoxide hydrolase 2 (Homo sapiens), P34913 | activation, % at 2 µM; in the data active = activation above about 37%
# * marks the source's active call; other numbers are inactive results; · = not tested or not shown. This is a sample that favours compounds with a hit; in the whole collection about 27% have one here.
SMILES,sEH inhibitor,CYP2C9 act,CYP2C9 inh,CYP2C19 activ,CYP2C19 inh,sEH act
O=C(NC(C(=O)c1ccccc1)N1CCOCC1)c1cccs1 (configuration not stated),5,0,96*,0.1,94*,-2
CCOc1ccc(CCNC(=O)c2cc3sc(Cl)cc3n2C)cc1OCC,-13,1,2,0.9,14,12
Cc1cccc(-n2c(SCC(=O)Nc3nnc(C)s3)nnc2-c2ccoc2C)c1,4,0.8,23,0.8,24,-4
COC(=O)c1sc(NC(=O)c2ccc(Cn3cc(Cl)cn3)o2)c(C#N)c1C,-16,0.3,75*,0.5,47,17
CSCC[C@H](NC(=O)OC(C)(C)C)c1nnc(SCc2cccc(F)c2)o1,-12,0.3,69*,0.2,80*,11
NS(=O)(=O)c1ccc(NC(=O)COC(=O)CSc2n[nH]c(-c3ccccc3)n2)cc1,-16,0.7,26,0.9,13,12
COc1cc(-c2nc3cnccn3c2Nc2ccccc2)ccc1O,-4,0.5,51*,0.6,42,5
Cc1csc2nc(CSc3ccc(Cl)cc3)cn12,-11,3.6*,-261,0.3,73*,10
CC(C)(C)c1csc(N(CCC#N)CCC#N)n1,1,0.4,56*,0.5,54*,0
COc1ccccc1/C=N/NC(=O)C1=NNC(c2ccccc2)(c2ccccc2)C1,-21,·,·,·,·,20
Cc1cc(N)n(-c2ncnc3scc(-c4ccccc4)c23)n1,4,0.8,17,0.9,10,-2
Cn1c(SCC(=O)NCc2cccs2)nnc1-c1ccncc1,7,1,5,0.9,13,-4
OCc1ccccc1CNCc1ccccc1,1,0.9,8,0.4,62*,-1
COc1ccccc1NS(=O)(=O)c1cc(C)ccc1C,10,1.1,-7,0.2,80*,-9
Cc1ccc(C(=O)NC(C)(COc2nonc2C)COc2nonc2C)cc1,5,0.3,72*,0.1,94*,-2
Clc1ccc(CSc2nnc(-c3c[nH]c4ccccc34)o2)cc1,2,0.8,20,1,5,0
CCOC(=O)C1C(=O)C=C(C)C(C(=O)OCC)C1c1ccc(OC)cc1 (configuration not stated),-13,0.8,17,0.3,73*,10
CCCCOC(=O)c1ccc(NC(C)=O)cc1,-4,0.8,25,0.8,18,3
Cc1cccc(-c2nnc(SCc3cc(=O)[nH]c4ccccc34)n2C)c1,-7,2.1*,-111,0.2,84*,7
CCCC(C(=O)O)N1C(=O)/C(=C2\C(=O)N(C)c3ccccc32)SC1=S (configuration not stated),·,0.3,68*,0.9,6,·
COc1ccc(NC(=O)CCNS(=O)(=O)c2ccc(Br)s2)cc1,7,0.3,68*,0.7,29,-10
Cn1nc(-c2ccccc2)c(-c2nc(-c3cccc(C(F)(F)F)c3)no2)c1Cl,-12,0.6,42,0.9,9,10
COc1ccc(-n2cnc3cc(NC(=O)c4ccco4)ccc32)cc1,-9,1,-3,0.8,20,6
CC(=O)c1n[nH]nc1Nc1nc(C)cc(C)n1,2,·,·,·,·,1
COc1cc2oc3ccccc3c2cc1N(CC(=O)N(C)C)S(=O)(=O)c1ccc(C)cc1,3,0.4,63*,0.5,45,-1
SMILES,sEH inhibitor,CYP2C9 act,CYP2C9 inh,CYP2C19 activ,CYP2C19 inh,sEH act
CCc1ccccc1NS(=O)(=O)c1cc(C)ccc1OC,-5,0.5,54*,0.2,84*,9
C/C(=N\OC(=O)c1ccc(C)cc1)c1sc(C)nc1C,-3,1.1,-13,1,0,1
Cc1cccc(OCCCC(=O)NC(C)C)c1,8,1,4,0.7,31,-8
O=C(Cn1cc2c(n1)CCCC2)NCCCN1CCN(Cc2ccccc2)CC1,-1,1,3,0.9,6,0
O=c1oc2ccccc2cc1-c1csc(Cc2nc(-c3ccc(Br)cc3)cs2)n1,-3,0.3,70*,0.4,61*,1
Cc1ccc(C(=O)OCC(=O)Nc2ccccc2)cc1NC(=O)c1ccco1,13,0.8,15,0.7,26,-13
COc1cc(CCC(=O)OCn2nnc3ccccc3c2=O)cc(OC)c1OC,7,1,1,1,-5,-5
CCOc1ccc(/C=N/O)cc1,-2,0.9,14,0.4,55*,1
CCOc1ccccc1-c1nc(C(N)=O)c2[nH]c(=O)n(-c3cccc(C)c3)c2n1,0,0.4,64*,0.5,48,4
CCOC(=O)CCNC(=O)CNC(=O)OCc1ccccc1,1,0.9,8,0.9,7,1
Cc1c(OC(=O)c2ccc([N+](=O)[O-])cc2)c2c(c[n+]1C)COC(C)(C)OC2,3,0.8,24,0.9,8,-4
O=C(Nc1nc2ccccc2[nH]1)C1CC(=O)N(c2ccc3c(c2)OCCO3)C1 (configuration not stated),-6,0.4,62*,0.4,59*,5
Nc1ncnc2nc(SCCc3ccccc3)[nH]c12,·,0.9,11,0.8,20,·
C/C(=N\NS(C)(=O)=O)c1ccccc1,-13,1.3,-27,0.9,9,10
Cc1nn(C)c(C)c1/C=N/NC(=O)c1csc2ccccc12,71,0.9,9,0.9,8,-71
COc1ccc(C2/C(=C(/O)c3ccccc3)C(=O)C(=O)N2CCN2CCOCC2)c(OC)c1 (configuration not stated),6,0.9,10,1,-2,-6
O=C(CSc1nc2scc(-c3ccco3)c2c(=O)n1-c1ccccc1)NCC1CCCO1 (configuration not stated),-3,0.3,71*,0.5,52*,4
Cc1ccc2cccc(S(=O)(=O)N3CCN(c4cccc(Cl)c4)CC3)c2n1,1,0.9,11,0.1,92*,-3
Cc1cc(C)nc(NCC(O)COc2ccccc2C)n1 (configuration not stated),-13,0.9,9,0.1,87*,12
COC(=O)CSc1nnc(-c2ccncc2)o1,-12,1.1,-12,1,3,10
O=C(CSc1ncn[nH]1)Nc1nc(-c2ccccc2)ns1,-2,0.2,79*,0.2,78*,5
CC(=O)Nc1cc(C(N)=O)c(Cl)cc1Cl,-13,1.2,-16,1.1,-12,14
COC1=C(OC)c2ccccc2C(C(=O)O)N/C1=C(/C)Nc1ccncc1 (configuration not stated),·,1.1,-11,1,0,·
CCn1ncc(C2=NOC(C(=O)NCCc3ccccc3)C2)c1C (configuration not stated),-11,1,-4,1,0,12
CON/C=C(\C=Nc1ccc(F)cc1)c1ncc(C(F)(F)F)cc1Cl,-5,0.8,21,1.1,-15,5
